Laboratory results reported in PubChem BioAssay.
Calls of active or inactive are those of the source. Unless noted, no rule for the calls is given here.

What was measured:
[1] = A549 cell viability effects, profiling panel, calcein-AM fluorescence, 48 h, basal (AID 1162); settings: higher = more signal; also: test concentration not given here
[2] = adipocyte viability effects, profiling panel, cell-based, 3T3-L1 adipocytes, calcein-AM fluorescence, 48 h, basal (AID 1163); settings: 3T3-L1 adipocytes viability, higher = more signal; also: test concentration not given here
[3] = HepG2 cell viability effects, profiling panel, calcein-AM fluorescence, 48 h, basal (AID 1164); settings: higher = more signal; also: test concentration not given here
[4] = MM1S cell viability effects, profiling panel, calcein-AM fluorescence, 48 h, basal (AID 1165); settings: higher = more signal;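 also: viability of MM1S multiple myeloma cells under basal unstimulated conditions; test concentration not given here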
[5] = basal RPMI8226 viability, no added stimulus, profiling panel, cell-based, calcein-AM fluorescence, 48 h, PK04 Diversity Set (AID 1166); settings: RPMI8226 myeloma viability, higher = more signal;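 also: cells grown under basal conditions without added stimulus; test concentration not given here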
[6] = basal HepG2 mitochondrial membrane potential changes, profiling panel, cell-based, JC-1 fluorescence, 24 h, 100 nL compound (AID 1167); settings: higher = more signal; also: test concentration not given here
[7] = basal 3T3-L1 adipocyte mitochondrial potential changes, profiling panel, cell-based, JC-1 fluorescence, 3T3-L1 adipocytes, 24 h, 100 nL compound (AID 1168); settings: JC-1 mitochondrial fluorescence, higher = more signal, called active from +8 up or from −8 down; also: test concentration not given here
[8] = basal RPMI8226 mitochondrial membrane potential changes, profiling panel, cell-based, JC-1 fluorescence, 24 h, 100 nL compound (AID 1169); settings: RPMI8226 myeloma, JC-1 mitochondrial potential fluorescence, higher = more signal; also: test concentration not given here
[9] = basal MM1S mitochondrial membrane potential changes, profiling panel, cell-based, JC-1 fluorescence, 24 h, 100 nL compound (AID 1170); settings: higher = more signal; also: test concentration not given here
[10] = A549 lung cancer cell viability effects, profiling panel, resazurin fluorescence, 24 h, PK04 Diversity Set (AID 1171); settings: higher = more signal, called active from +8 up or from −8 down; also: test concentration not given here
[11] = HepG2 liver cancer cell viability effects, profiling panel, resazurin fluorescence, 24 h, PK04 Diversity Set (AID 1172); settings: higher = more signal; also: test concentration not given here
[12] = basal S. cerevisiae growth modulation, no modifier, primary screen, OD600, strain BY4716, 24 h, basal condition (AID 1173); settings: OD600, 24 h, higher = more signal, called active from +8 up or from −8 down
[13] = MM1S myeloma cell viability, profiling panel, resazurin fluorescence, basal, 24 h, PK04 Diversity Set (AID 1174); settings: higher = more signal, called active from +8 up or from −8 down;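 also: MM1S multiple myeloma cell line; test concentration not given here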
[14] = biological target: Dihydroorotate dehydrogenase (quinone), mitochondrial (Plasmodium falciparum (isolate 3D7)) (UniProt Q08210); experiment: PfDHODH enzyme inhibitors, primary screen, biochemical, C-terminal His tag, absorbance 600 nm (AID 1175); settings: DCIP absorbance 600 nm, higher = more signal, called active from +8 up or from −8 down;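 also: recombinant parasite enzyme with a five histidine tag at its C terminus; test concentration not given here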
Sequence of Dihydroorotate dehydrogenase (quinone), mitochondrial (Plasmodium falciparum (isolate 3D7)) (Q08210 whole entry, looked up): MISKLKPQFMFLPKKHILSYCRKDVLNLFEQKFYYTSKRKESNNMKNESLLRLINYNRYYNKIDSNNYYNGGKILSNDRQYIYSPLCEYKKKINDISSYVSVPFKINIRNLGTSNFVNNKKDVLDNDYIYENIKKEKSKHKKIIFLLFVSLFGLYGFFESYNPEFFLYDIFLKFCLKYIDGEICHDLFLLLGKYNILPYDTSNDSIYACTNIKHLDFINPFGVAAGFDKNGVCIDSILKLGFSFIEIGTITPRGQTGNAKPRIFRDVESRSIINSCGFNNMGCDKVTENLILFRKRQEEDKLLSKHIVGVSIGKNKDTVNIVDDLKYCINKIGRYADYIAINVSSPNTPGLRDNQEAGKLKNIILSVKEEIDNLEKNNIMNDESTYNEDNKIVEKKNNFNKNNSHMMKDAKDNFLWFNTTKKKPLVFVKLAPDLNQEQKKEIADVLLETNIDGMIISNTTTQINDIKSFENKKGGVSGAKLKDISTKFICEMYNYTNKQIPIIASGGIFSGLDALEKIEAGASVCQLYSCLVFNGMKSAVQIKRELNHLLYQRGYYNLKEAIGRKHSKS

[15] = P. aeruginosa biofilm formation inhibitors, primary screen, strain PAO1, LB-PBS medium, absorbance 600 nm (AID 1176); also: test concentration not given here; settings: P. aeruginosa PAO1 growth/biofilm, A600, 12 h; higher = more signal
[16] = S. cerevisiae RM11-1a growth modifiers, primary screen, strain RM11-1a, OD600, basal, 24 h (AID 1177); settings: OD600, 24 h, higher = more signal, called active from +8 up or from −8 down;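 also: cultures grown under basal conditions with no added stressor; test concentration not given here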
[17] = E. coli acrAB mutant growth effects, primary screen, E. coli filamentation inducers, strain DRC39, OD650, 24 h (AID 1178); settings: higher = more signal, called active from +8 up or from −8 down;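 also: growth measured as culture turbidity by optical density at 650 nm; test concentration not given here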
[18] = E. coli acrAB mutant growth effects, primary screen, E. coli filamentation inducers, strain DRC39, OD650, 48 h (AID 1179);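 also: screen aims at cell division blockers that make cells filament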; settings: E. coli DRC39 delta-acrAB growth, higher = more signal, called active from +8 up or from −8 down
[19] = RPMI8226 myeloma cell viability, profiling panel, resazurin fluorescence, basal, 24 h, PK04 Diversity Set (AID 1180); settings: higher = more signal;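 also: RPMI8826 multiple myeloma cell line at 5000 cells per well; test concentration not given here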
[20] = biological target: E3 ubiquitin-protein ligase XIAP (Homo sapiens) (UniProt P98170); experiment: XIAP binders, primary screen, biophysical, small-molecule microarray, fluorescence 635 nm (AID 1181); settings: small-molecule microarray binding, higher = more signal;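 also: score merges 667 nm emission and signal to noise over triplicate slides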
Sequence of E3 ubiquitin-protein ligase XIAP (Homo sapiens) (P98170 whole entry, looked up): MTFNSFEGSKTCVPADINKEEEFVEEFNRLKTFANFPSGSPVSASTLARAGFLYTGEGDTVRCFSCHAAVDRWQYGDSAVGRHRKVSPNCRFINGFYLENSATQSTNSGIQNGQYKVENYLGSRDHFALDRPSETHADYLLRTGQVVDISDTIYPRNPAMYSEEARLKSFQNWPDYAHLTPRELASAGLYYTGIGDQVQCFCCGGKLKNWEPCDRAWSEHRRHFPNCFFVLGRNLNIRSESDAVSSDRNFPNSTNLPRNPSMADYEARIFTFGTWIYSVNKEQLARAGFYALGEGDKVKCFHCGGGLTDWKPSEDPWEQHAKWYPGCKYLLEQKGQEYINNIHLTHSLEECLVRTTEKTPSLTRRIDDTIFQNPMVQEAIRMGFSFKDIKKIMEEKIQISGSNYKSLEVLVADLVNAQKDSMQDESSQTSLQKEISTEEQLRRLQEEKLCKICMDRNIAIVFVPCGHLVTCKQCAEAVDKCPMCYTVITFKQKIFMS

SMILES	z-score [1]	z-score [2]	z-score [3]	z-score [4]	z-score [5]	z-score [6]	z-score [7]	z-score [8]	z-score [9]	z-score [10]	z-score [11]	z-score [12]	z-score [13]	composite z-score [14]	z-score [15]	z-score [16]	z-score [17]	z-score [18]	z-score [19]	composite z-score [20]
O=C1OCCC=C[C@H]2OC34C=CCN(Cn5nnc6ccccc65)C(=O)[C@H]3N(CCCCCO)C(=O)[C@@H]4C12 (stereo not given in full)	-0.0295	0.43	0.293	1.75	0.723	0.742	0.117 (inactive)	0.0919	-1.19	-0.605 (inactive)	-0.444	0.994 (inactive)	0.241 (inactive)	-0.951 (inactive)	-0.0432 (inactive)	0.137 (inactive)	0.672 (inactive)	0.774 (inactive)	0.618	-0.0943
O=C1N(CCS(=O)(=O)c2ccccc2)Cc2ccccc2C[C@@]12COC(c1ccc(OCCCO)cc1)=N2	-0.696	0.643	1.13	-2.84	-1.53	-1.08	0.0146 (inactive)	-1.03	-2.13	-3.42 (inactive)	0.0549	1.58 (inactive)	-5.12 (inactive)	-0.211 (inactive)	0.0379 (inactive)	2.14 (inactive)	0.862 (inactive)	-0.691 (inactive)	-3.43	0.167
COc1cccc(C)c1NC(=O)O[C@H]1[C@H](OC(=O)Nc2ccccc2)[C@H](OC(=O)Nc2ccccc2)[C@@H](OC)O[C@@H]1CO	-1.09	0.93	-1.1	-2.53	-2.81	0.321	0.306 (inactive)	-1.1	0.268	-2.57 (inactive)	-1.22	0.803 (inactive)	-2.2 (inactive)	0.111 (inactive)	0.565 (inactive)	0.673 (inactive)	0.462 (inactive)	-0.358 (inactive)	-1.65	0.0744
CN(C)CCCCCCNC(=O)[C@@H]1C[C@@H]2C(=O)NCC(=O)N2[C@@H]1c1ccc(O)cc1	-0.627	0.5	-0.963	-0.539	0.71	-1.16	-0.782 (inactive)	0.3	0.216	-0.898 (inactive)	-1.01	-1.06 (inactive)	-1.26 (inactive)	-0.493 (inactive)	-0.13 (inactive)	-0.832 (inactive)	-0.208 (inactive)	-0.823 (inactive)	-1.35	0.249
C=C(/C(=C/C[C@@H](OC(=O)c1ccncc1)c1ccccc1OCCO)c1cnc2ccccc2c1)C(C)C	-0.36	-0.368	-3.15	-3.1	-2.45	0.76	-0.19 (inactive)	0.14	1.08	-1.15 (inactive)	-1.11	-18.3 (active)	-0.807 (inactive)	-6.99 (inactive)	0.485 (inactive)	-21.9 (active)	-0.328 (inactive)	-0.805 (inactive)	-0.365	0.326
C=C(CCCC)/C(=C/C[C@H](OC(=O)c1ccncc1)c1ccc(CO)o1)c1cc(C(=O)OC)ccc1OC	-0.705	-0.0954	-0.677	-3.18	-1.04	-0.132	-0.991 (inactive)	-0.375	-0.207	-0.401 (inactive)	-0.673	-0.756 (inactive)	-2.13 (inactive)	-3.99 (inactive)	0.898 (inactive)	-0.145 (inactive)	-0.861 (inactive)	-0.528 (inactive)	-0.963	0.0537
COc1ccc(C#Cc2ccc3c(c2)[C@]2(C(=O)N3)[C@H](C(N)=O)[C@H]3C(=O)O[C@H](c4ccccc4)[C@H](c4ccccc4)N3[C@@H]2c2ccc(O)cc2)cc1	-0.765	0.13	-4.5	-3.29	-4.56	-3.11	0.283 (inactive)	-1.1	-2.28	-1.05 (inactive)	-0.295	-0.299 (inactive)	-4.88 (inactive)	0.817 (inactive)	1.41 (inactive)	1.68 (inactive)	0.666 (inactive)	0.714 (inactive)	-6.43	0.0031
CCCCCCCCCCC(O)C1C=CC2C(=O)NC(=O)C2N1Nc1ccccn1 (stereo not given)	-3.22	-0.964	-4.08	-3.81	-4.13	-3.82	-0.46 (inactive)	-0.944	-0.657	-1.5 (inactive)	-2.19	-10.4 (active)	-2.8 (inactive)	0.364 (inactive)	2.43 (inactive)	-5.05 (inactive)	-2.29 (inactive)	-3.65 (inactive)	-1.64	0.0153
O=C1O[C@@H](c2ccccc2)[C@@H](c2ccccc2)N2[C@@H](c3ccc(O)cc3)[C@]3(C(=O)Nc4ccc(C#CC5=CCCCC5)cc43)[C@@H](C(=O)Nc3nc4ccccc4s3)[C@H]12	0.583	-0.0897	1.46	-0.575	-1.81	-2.6	0.03 (inactive)	-0.745	-1.02	-0.361 (inactive)	0.235	-0.826 (inactive)	-0.139 (inactive)	-0.504 (inactive)	2.14 (inactive)	0.137 (inactive)	0.591 (inactive)	0.986 (inactive)	-0.595	-0.0925
CN(C)CCCNC(=O)[C@@]1(Cc2ccccc2I)c2ccccc2C(=O)N(Cc2ccccc2Cl)[C@H]1c1ccc(CO)cc1	-4.22	0.711	-5.11	-3.8	-4.38	-1.9	-0.373 (inactive)	-0.935	-2.3	-6.99 (inactive)	-6.48	-7.72 (inactive)	-8.82 (active)	-0.205 (inactive)	-0.233 (inactive)	-0.0889 (inactive)	-0.268 (inactive)	-1.26 (inactive)	-6.59	0.166
COc1cc(C(O)C2C=CC3C(=O)NC(=O)C3N2Nc2ccc(Cl)cc2Cl)cc(OC)c1OC (stereo not given)	-0.797	0.349	-0.751	0.192	-1.44	-0.359	-1.63 (inactive)	-0.82	0.483	-0.315 (inactive)	-0.925	-12.7 (active)	-0.679 (inactive)	0.0871 (inactive)	0.683 (inactive)	0.1 (inactive)	-0.305 (inactive)	-0.425 (inactive)	-0.933	0.0454
C[N+](C)(C)CCCC[C@@H]1NC(=O)[C@H]2C[C@@H](C(=O)NCCCCCCN)[C@@H](c3cccc(OCCO)c3)N2C1=O	-0.535	0.875	-0.997	0.179	1.07	-1.01	-0.547 (inactive)	-0.0252	-0.154	-0.871 (inactive)	-2.69	-0.707 (inactive)	0.45 (inactive)	-0.114 (inactive)	1.18 (inactive)	-0.0241 (inactive)	-0.678 (inactive)	-1.35 (inactive)	0.652	0.194
[N-]=[N+]=Nc1ccccc1[C@@H]1OC(c2ccc(OCCCO)cc2)=N[C@]1(CCS(=O)(=O)c1ccccc1)C(=O)NCc1ccccc1	0.282	0.803	0.82	-0.723	-0.185	0.136	3.88 (inactive)	-1.03	-0.856	-0.725 (inactive)	-0.287	1.18 (inactive)	-0.37 (inactive)	-2.59 (inactive)	0.727 (inactive)	1.4 (inactive)	0.439 (inactive)	1.01 (inactive)	-0.893	0.125
COc1ccccc1CN1C(=O)c2ccccc2[C@@]2(Cc3ccccc3N(C3CC3)C2=O)[C@@H]1c1ccc(CO)cc1	0.0264	0.358	0.43	-1.6	-0.96	-0.774	-0.607 (inactive)	0.213	0.361	0.375 (inactive)	0.409	0.162 (inactive)	-0.319 (inactive)	-6.76 (inactive)	-0.255 (inactive)	-0.522 (inactive)	-0.473 (inactive)	-0.694 (inactive)	-0.343	-0.232
C=CCNC(=O)[C@@H]1[C@H]2C(=O)O[C@H](c3ccccc3)[C@H](c3ccccc3)N2[C@H](c2ccc(O)cc2)[C@@]12C(=O)Nc1ccc(C#CCCO)cc12	0.47	0.79	-0.168	-0.21	-0.719	-0.931	-0.296 (inactive)	-0.456	-0.388	1.01 (inactive)	0.917	-0.599 (inactive)	0.343 (inactive)	-0.489 (inactive)	-0.212 (inactive)	-0.769 (inactive)	0.883 (inactive)	-0.582 (inactive)	1.32	-0.377
CCCCC(=C=CC[C@H](O)c1cccc(OCCO)c1)C[C@H](O)COCc1ccccc1	0.803	0.403	0.0132	-1.06	-0.63	0.214	0.254 (inactive)	0.746	-0.378	1.4 (inactive)	1.38	-0.919 (inactive)	0.202 (inactive)	-1.06 (inactive)	0.342 (inactive)	0.178 (inactive)	0.525 (inactive)	0.122 (inactive)	0.774	-0.165
COCCOC(=O)N1C(=O)[C@@]2(c3cc(C#Cc4ccc(OC)cc4)ccc31)[C@H](C(N)=O)[C@H]1C(=O)O[C@H](c3ccccc3)[C@H](c3ccccc3)N1[C@@H]2c1ccc(OCCO)cc1	-1.42	0.879	-0.656	-1.79	-2.31	-1.59	2.52 (inactive)	-0.57	-1.39	0.676 (inactive)	0.0456	1.61 (inactive)	-1.41 (inactive)	-0.0352 (inactive)	1.71 (inactive)	2.42 (inactive)	-0.315 (inactive)	-0.697 (inactive)	-1.82	-0.157
COCCOC(=O)N1C(=O)[C@@]2(c3cc(C#Cc4ccc(OC)cc4)ccc31)[C@H](C(=O)N1CCc3cc(OC)c(OC)cc3C1)[C@H]1C(=O)O[C@H](c3ccccc3)[C@H](c3ccccc3)N1[C@@H]2c1ccc(OCCO)cc1	-0.403	1.41	-1.13	-0.0142	-1.38	-0.999	2.31 (inactive)	-0.223	-0.919	-0.0945 (inactive)	-0.562	1.39 (inactive)	-0.12 (inactive)	-0.0739 (inactive)	1.27 (inactive)	2.92 (inactive)	-0.997 (inactive)	-1.19 (inactive)	0.54	0.365
